Source: PubChem BioAssay (NCATS)
Inconclusive results are not listed. Entries that show only a call come without a potency. Activity calls are given as the source filed them. Calls come from the whole dose curve; as a rule, active = well fitted inhibition curve with a large enough effect; inconclusive = small, poorly fitted or top-dose-only effect; inactive = flat fitted curve, though single readings scatter.

Test system: CP329
Experiment: qHTS profiling for inhibitors of Plasmodium falciparum proliferation (AID 504749); note: nearly all actives have a fitted effect of over 60% in size
Settings: P. falciparum in erythrocytes, SYBR Green DNA, 72 h; series mostly up to 28.7 µM
Outline: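 Readout was DNA-dye fluorescence from lysed cultures, ex 485/em 535 nm. Parasitized red cells had grown 72 h with compound; data scaled between 0.29 uM artemisinin and DMSO wells and corrected using vehicle-only plates.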
Potency is the fitted concentration of half-maximal effect.

Compound | Potency
CCCCCCCCCCCCCCCC(=O)OC[C@H](O)[C@H]1OC[C@@H](O)[C@@H]1O | inactive
CCCCC(=O)OCC(=O)[C@]1(O)Cc2c(O)c3c(c(O)c2[C@H](OC2CC(NC(=O)C(F)(F)F)C(O)C(C)O2)C1)C(=O)c1c(OC)cccc1C3=O (stereo not given in full) | 3790 nM (active)
C[C@H]1OC(OC2C(O)[C@@H](O)C(OC3C(O)[C@@H](O)C(O)O[C@@H]3CO)O[C@@H]2CO)[C@H](O)C(O)C1N[C@H]1C=C(CO)[C@@H](O)[C@H](O)C1O (stereo not given in full) | inactive
CCN(CC)CC(=O)Nc1c(C)cc(C)cc1C | inactive
CC(=O)N[C@H]1[C@H](O[C@@H]2c3ccc(c(Cl)c3)Oc3cc4cc(c3O[C@@H]3O[C@H](CO)[C@@H](O)[C@H](O)C3C)Oc3ccc(cc3Cl)C[C@H]3NC(=O)[C@@H](N)c5ccc(O)c(c5)Oc5cc(O)cc(c5)[C@H](NC3=O)C(=O)N[C@H]4C(=O)N[C@H]3C(=O)N[C@@H]2C(=O)N[C@@H](C(=O)O)c2cc(O)cc(O[C@H]4O[C@H](CO)[C@@H](O)C(O)[C@@H]4O)c2-c2cc3ccc2O)O[C@H](CO)[C@@H](O)[C@@H]1O (stereo not given in full) | inactive
NC(=O)c1ncn(C2OC(CO)C(O)C2O)c1N (stereo not given) | inactive
C[C@H]1[C@@H](OC(=O)CCC(=O)O)OC2OC3(C)CC[C@H]4[C@H](C)CC[C@@H]1[C@@]24OO3 (stereo not given in full) | 7.6 nM (active)
CC1(Cn2ccnn2)[C@H](C(=O)O)N2C(=O)C[C@H]2S1(=O)=O (stereo not given in full) | inactive
CN(C)CC/C=C1\c2ccccc2COc2ccc(CC(=O)O)cc21 | inactive
CCCC(=O)O[C@]1(C(=O)COC(C)=O)CC[C@H]2C3C[C@H](F)C4=CC(=O)C=CC4(C)[C@@]3(F)[C@@H](O)CC21C (stereo not given in full) | inactive
